# From PubChem BioAssay
# Records with an inconclusive call do not appear. Values without a mark were called inactive.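 The calls were made as follows, unless noted: active = viability at or below 27.92% in each of two runs, the all-compound median minus 4 SD; inconclusive = no clear call, values can overlap the other calls; inactive = the rest.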
# Test: viability of HCT116 without oncogenic beta-catenin – human colon tumor cells, pilot screen (AID 823;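 active = cell viability at or below a set limit in both duplicate runs, the limit being the all-compound median minus 4 SD, cut at about 23% in these data, passing the limit was not always enough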;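 also: 0% = wells killed by 20 µM Hyamine and 100% = untreated DMSO cell wells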)
# Conditions: HCT116 beta-catenin knockout viability, CellTiter-Glo, 60 h; at 10 µM; stronger effect = lower value
row,SMILES,viability
1,Cn1c(C(=O)N2CCC(C(N)=O)CC2)cc2c(=O)n(C)c3ccccc3c21,110%
2,COc1ccccc1N1CCN(C(=O)c2sc3nc(-c4ccc(F)cc4)cn3c2C)CC1,57.6%
3,CC(C)CNS(=O)(=O)c1ccc(S(=O)(=O)N2CCN(CCC#N)CC2)cc1,99.6%
4,CCCN1Cc2cccc(C(=O)Nc3ccc4c(c3)OCCO4)c2C1=O,106%
5,CCOC(=O)CN1CC23C=CC(O2)C(C(=O)NC2CCCCCC2)C3C1=O (stereo unspecified),99.3%
6,Cc1nnc(NC(=O)CSc2nnc(Cc3cccn3C)n2C)s1,98.8%

# Test: viability of PTEN-null HCT116 cells – cell-based, HCT116 clonal line, CellTiter-Glo, pilot screen (AID 824);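 also: 0% = 20 µM Hyamine control and 100% = vehicle cell control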
# Conditions: HCT116 PTEN-deleted viability, 60 h, at 10 µM, stronger effect = lower value
row,SMILES,viability
1,CCCCn1c(CNC(=O)c2cccs2)nc2ccccc21,94.5%
2,COC(=O)C1=C(C)NC(=O)CC1c1cccc(Cl)c1Cl (stereo unspecified),98%
3,Cn1c(Cn2c(=O)sc3ccccc32)nnc1SCC(=O)NCCc1ccccc1,105%
4,Cc1ccccc1S(=O)(=O)Cc1ccc(C(=O)N2CCN(C3CCCCC3)CC2)o1,89.6%
5,Cn1c(C(=O)NC2CCCCC2)cc2c(=O)n(C)c3ccccc3c21,73.8%
6,O=c1oc(-c2cccs2)nc2sc3c(c12)CCCCC3,80.3%
7,CN(C)C(=O)N1CCC(C(=O)NCc2ccc(F)cc2)CC1,94.7%
8,Cc1cc(Nc2c(C)cccc2C)n2nc(C)nc2n1,111%
9,O=C1CC(Nc2ccc(N3CCOCC3)cc2)C(=O)N1c1ccccc1F (stereo unspecified),105%
10,COc1cc(NC(=O)c2cc(C(C)C)on2)cc(OC)c1OC,94.5%
